# Compounds with a hit are over-represented: about 3.5% of the library has one in this group of screens.
# BoNT F protease = BoNT/F light chain protease inhibitors, primary screen, biochemical, flow cytometry, MLPCN library | Botulinum neurotoxin type F light chain protease (Clostridium botulinum) | Multiplex microsphere protease cleavage assay | inhibition, % at 10 µM | 0.22% of 360,000 active; in the data active means inhibition above about 35%, passing the limit was not always enough; inconclusive means no clear call, values can overlap the other calls; further: plate controls were buffer without enzyme for full effect and enzyme alone for no effect
# 3CLpro inhibitor = SARS-CoV 3CLpro protease inhibitors, primary screen, biochemical, quenched FRET; 0.14% of 290,000 active; AID 1706, 2009; recombinant SARS-CoV 3CLpro, quenched FRET peptide cleavage; inhibition, % at 6 µM; Replicase polyprotein 1ab (Severe acute respiratory syndrome coronavirus), P0C6X7; in the data active means inhibition above about 12%
# Anthrax LF inh2 = Bacillus anthracis LF protease inhibitors, primary screen, biochemical, multiplex microsphere, MLPCN library | AID 588501, 2011 | Lethal factor (Bacillus anthracis), P15917 | multiplex microsphere protease cleavage assay | 0.12% of 360,000 active | inhibition, % at 10 µM; further: plate controls were buffer without enzyme for full effect and enzyme alone for no effect
# BoNT A protease = BoNT/A light chain protease inhibitors, primary screen, biochemical, flow cytometry, MLPCN library. Botulinum neurotoxin type A light chain protease (Clostridium botulinum A str. ATCC 3502). multiplex microsphere protease substrate cleavage. inhibition, % at 10 µM. 0.17% of 360,000 active; further: plate controls were buffer without enzyme for full effect and enzyme alone for no effect
# Autofluor counter = counter-screen for toxin protease inhibitors: compound fluorescence. compound autofluorescence counterscreen, microsphere flow cytometry; active compounds read high. fluorescence intensity (no concentration beside the values). AID 624483. 3.1% of 360,000 active; in the data active means fluorescence intensity above about 16000; inconclusive means no clear call, values can overlap the other calls
# Numbers without * were called inactive; ? = inconclusive; . = no result shown. Unless noted, no stated cut-off is given here; in the data, active means inhibition above about 30%; inconclusive means no clear call, values can overlap the other calls; inactive means below that.
SMILES,BoNT F protease,3CLpro inhibitor,Anthrax LF inh2,BoNT A protease,Autofluor counter
COCCNC(=O)CN(Cc1ccc(Cl)cc1)S(C)(=O)=O,0,2,0,1,20349*
CC1=C(C(=O)N(C(C)C)C(C)C)CC(CC(=O)NCc2ccco2)C(=O)N1Cc1ccc(F)cc1 (centres undefined),-5,.,-5,0,5957
O=S(=O)(Nc1cccc(-n2cnnn2)c1)c1ccc(Cl)nc1,19,0,4,14,2488
Cc1cc(-c2ccccc2)nc(N2CCC(C(=O)NC(C)C)CC2)n1,-5,3,-4,-2,16521*
NC(=S)N/N=C/c1ccc(OC(=O)c2cccnc2)cc1,8,-5,2,2,5605
Cc1ccc(S(=O)(=O)Nc2c(NC3CCCCC3)c3ccccc3oc2=O)cc1,15,-5,2,10,4151
CCOC(=O)c1oc2ccccc2c1CN1CCOCC1,2,0,-20,2,21460*
CCC(C)(C)n1nnnc1C(c1cc2ccc(OC)cc2[nH]c1=O)N1CCc2ccccc2C1 (centres undefined),-2,-2,1,1,11391
Cc1ccc2c(c1)N(CCC(=O)N1CCC3(CC1)OCCO3)C(=O)CO2,0,-5,-1,0,22602*
Cc1ccc(Cn2ccc(NC(=O)c3cc(-c4ccco4)on3)n2)cc1,5,2,-6,6,21800*
C[C@@H]1CCCCO[C@@H](CN(C)Cc2ccc(C(F)(F)F)cc2)[C@@H](C)CN([C@H](C)CO)C(=O)c2cc(N(C)C)ccc2O1,-8,.,-1,-1,3511
CCOC(=O)CCc1c(C)c(C#N)c2nc3ccccc3n2c1-n1ccnc1,-3,-7,-6,0,3192
COc1cc(/C=C\C(=O)NCc2ccc3c(c2)cc(C)n3C)cc(OC)c1OC,-120,-1,-80,68*,2962
O=C(CSc1ncn[nH]1)N(C1CCCCC1)C1CCCCC1,-3,2,2,-1,20145*
O=C(NCc1cccnc1)c1cc(C2CCCCN2C(=O)c2ccccc2)on1 (centres undefined),-2,.,2,0,3670
C/C(=N\Nc1ccc(C(=O)O)cc1)c1ccc(Br)cc1,-1,5,-1,0,4266
Cc1cnc(C(=O)OCC(=O)NC23CC4CC(CC(C4)C2)C3)cn1,0,7,1,1,20090*
COc1ccc(CNC(=O)C2CCN(C(=O)N(C)C)CC2)c(OC)c1,-3,-3,-4,?,16860*
CC(O)(CS(=O)(=O)c1ccccc1)C(=O)Nc1cccc(C(F)(F)F)c1 (centres undefined),0,-7,0,-1,21019*
COC(C[C@H]1O[C@@H]1[C@H](O)COCc1ccccc1)OC,-4,.,6,0,2912
COc1ccc(CN2CN(c3ccc(Cl)cc3)C(=O)N(n3cnnc3)C2)cc1,-4,2,-2,0,11392
CCc1ccccc1OCC(=O)NC1CCCC1,0,-8,0,1,23047*
CN1CCN(S(=O)(=O)c2ccc(NC(=O)c3ccccc3Cl)cc2)CC1,.,3,.,.,.
CCCCCn1c(CN(C)Cc2ccccc2)nc2c1c(=O)n(C)c(=O)n2C,-2,-3,-5,-1,23164*
COc1ccccc1OCC(=O)NCC1CCCCC1,-3,-6,2,-2,23960*
SMILES,BoNT F protease,3CLpro inhibitor,Anthrax LF inh2,BoNT A protease,Autofluor counter
COc1ccc(C(=O)Oc2ccc(N(C)S(=O)(=O)c3ccccc3)cc2)cc1[N+](=O)[O-],-5,8,1,1,4493
Cc1ccc(S(=O)(=O)NCCC(=O)OCC(=O)Nc2ccccc2Cl)cc1,-4,-3,-4,0,4549
COc1ccc(CC(=O)NNC(=O)CCC(=O)Nc2cc(C)ccc2C)cc1,3,6,2,0,4875
COc1ccc(C2NC(=O)NC3=C2C(=O)CCC3)cc1 (centres undefined),?,1,1,1,3647
Cc1ccc(S(=O)(=O)N2CCCC2C(=O)Nc2nc3ccccc3s2)cc1 (centres undefined),-3,2,-5,0,20751*
CCCCn1c(SCC(=O)NCc2ccco2)nc2ccc(N3CCOCC3)cc2c1=O,-9,0,-2,-7,22158*
O=C(NCc1cccnc1)c1noc2c1CCCCC2,1,7,0,1,10589

# Compound activity deposited in PubChem by several laboratories.
